Assay results: ChEMBL document CHEMBL1157539, “Thousands of chemical starting points for antimalarial lead identification” (Nature, 2010)

How the values were obtained:
Type in all cases: functional
Plasmodium falciparum [1] = experiment: GSK_TCMDC: Inhibition of Plasmodium falciparum 3D7 in whole red blood cells, using parasite LDH activity as an index of growth. Test compounds present at 2uM
Plasmodium falciparum [2] = experiment: GSK_TCMDC: Inhibition of Plasmodium falciparum Dd2 in whole red blood cells, using parasite LDH activity as an index of growth. Test compounds present at 2uM
HepG2 = experiment: GSK_TCMDC: Percent inhibition of human HepG2 cell line. Test compounds present at 10uM.

| Compound | Inhibition (Plasmodium falciparum [1]) | Inhibition (Plasmodium falciparum [2]) | Inhibition (HepG2) |
| --- | --- | --- | --- |
| Cc1ccc2c(=O)cc(CCc3cccc(F)c3F)n(CC(=O)N(Cc3ccc(-c4ccc(C(F)(F)F)cc4)cc3)C3CCN(C)CC3)c2n1.O=C(O)C(O)C(O)C(=O)O | 86% | 76% | 49% |
| COc1cc(Nc2nccc(N3CCC(NC(=O)Nc4cc(C)ccc4C)C3)n2)cc(OC)c1OC (centres undefined) | 91% | 52% | 13% |
| CSc1cccc(Nc2nc3ccc(S(=O)(=O)NC(C)C(C)C)cc3n2[C@H](C)C(C)(C)C)c1 (some centres undefined) | 97% | 98% | 0% |
| O=C(C=Cc1ccc(-c2ccccc2)cc1)N1CCC(CCN2CCC(c3c[nH]c4ccccc34)CC2)CC1 | 87% | 16% | 44% |
| CC(CN(C)C)C(=O)Nc1ccc(-c2csc(-c3nc4ccccc4[nH]3)c2)cc1 (centres undefined) | 84% | 19% | 28% |
| COc1cc(OC)cc(-c2nn(-c3ccc([N+](=O)[O-])cc3C#N)c(=S)n2CC2CCCO2)c1 (centres undefined) | 98% | 75% | 9% |
| Cc1cc(=NN=Cc2ccc(F)cc2)c2cccc(C)c2[nH]1 | 100% | 99% | 7% |
| C=CC(=O)Nc1ccc(Cl)cc1C(O)c1ccccc1 (centres undefined) | 100% | 5% | 0% |
| O=C(C=Cc1ccc(Cl)c(Cl)c1)NCCCCCN1CCC(CCCNC(=O)/C=C/c2ccccc2)CC1 | 96% | 33% | 50% |
| O=C(Nc1cccc(-c2ccc(-c3nc4cc(F)ccc4[nH]3)cc2)c1)Nc1ccc(F)c(F)c1F | 98% | 98% | 53% |
| CC(Cc1ccc(NC(=O)c2ccc(CNCCCCc3ccccc3)cc2)cc1)NCCc1cccc(Cl)c1.Cl (centres undefined) | 100% | 96% | 100% |
| Cc1cc(OCCCN2CCC(NS(=O)(=O)c3ccc(Cl)c(Cl)c3)CC2)c2ccccc2n1 | 96% | 35% | 11% |
| COc1ccc(C(=O)N2CCC(C(=O)NC(C)c3ccc(-n4ccnc4)cc3)CC2)c2ccccc12 (centres undefined) | 83% | 79% | 12% |
| Clc1ccc2c(NCc3ccc4c(c3)OCO4)ccnc2c1 | 100% | 97% | 6% |
| Cc1cccc2nc(-c3ccc(-c4ccc(NC(=O)CN5CCN(C)CC5)cc4)s3)[nH]c12 | 95% | 86% | 56% |
| CN1CCCN(Cc2cccc(-c3ccc(NC(=O)c4cccc(Cl)c4)cc3)c2)CC1.O=C(O)C(F)(F)F | 90% | 10% | 34% |
| CCOC(=O)c1c(CCc2ccc(C(F)(F)F)cc2)nc2c(c1-c1ccc(C(=O)N[C@@H](C)c3ccncc3)cc1)C(=O)N1CCC[C@@H]21 | 85% | 68% | 0% |
| NC(=O)COc1cccc2c1CCN(CCN1CCC(NC(=O)c3ccc(-c4ccc(Cl)cc4)cc3)CC1)C2 | 92% | 6% | 44% |
| CN(CC(=O)Nc1ccc(F)c(F)c1F)c1ncnc2sc(-c3ccccc3)cc12 | 95% | 34% | 0% |
| CC(C)[C@H](NC(=O)c1ccc(O)c(-c2ccc(Cl)c(Cl)c2)c1)C(=O)NCCN(C)C | 92% | 1% | 0% |
| O=C(O)C(F)(F)F.O=S(=O)(NCCN1CCCC1)c1cccc(-c2ccc(CNC3Cc4ccccc4C3)cc2)c1 | 99% | 74% | 79% |
| O=C(Nc1ccccc1)c1ccc(-c2cc3ccncc3cc2OC2CCNCC2)s1 | 100% | 8% | 0% |
| Cc1cc(CNCCCCCNCc2cccc([N+](=O)[O-])c2)ccc1O | 98% | 0% | 14% |
| COc1ccc(Cl)cc1N1CCN(CCCNC(=O)c2ccc(-c3nc4cc(Cl)c(F)cc4[nH]3)c(F)c2)CC1 | 100% | 91% | 21% |
| Cc1cc(NCCc2ccccc2)nc(NC(=N)Nc2cccc(F)c2)n1 | 91% | 0% | 0% |
| CCCCCOc1ccc(C=NNc2nc(O)cc(-c3ccccc3)n2)cc1 | 88% | 86% | 0% |
| Cc1nc(-c2ccc(-c3ccc(C(=O)Nc4ccc(Cl)c(N5CCN(C)CC5)c4)cc3)c(C)c2)no1 | 100% | 47% | 23% |
| Cc1ccc(C2CCN(CCCCNC(=O)c3ccc(-c4ccc(C(F)(F)F)cc4)cc3)CC2)c(O)c1 | 100% | 49% | 92% |
